Drawing on PubChem BioAssay (NCATS), this text covers max response, outcome and Potency for 17 compounds.

Results filed as inconclusive are left out. A number with no mark means an inactive call. Active and inactive are the calls of the source. Calls come from the whole dose curve; as a rule, active = well fitted inhibition curve with a large enough effect; inconclusive = small, poorly fitted or top-dose-only effect; inactive = flat fitted curve, though single readings scatter.

What all share (assay): Cytotoxic Profiling of Annotated Libraries Using Quantitative High-Throughput Screening (AID 1296008); note: nearly all actives have a fitted effect of over 60% in size
Settings in all cases: Five cell lines viability, CellTiter-Glo ATP luminescence, 48-72 h; max response: active compounds read low
(In general: In ATP-based viability assays light output follows the ATP content of the culture.)

For experiment [1], the system named is CRL-7250. In a few lines: (§1)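 Cells exposed to compounds for 48 or 72 hr at 37 degrees Celsius. Viability read as ATP-coupled luminescence with CellTiter-Glo after 10 min at room temperature.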
Experiment [2] relates to HEK293. In a few lines: as §1
For experiment [3], the system named is HaCat. In a few lines: as §1
Experiment [4] concerns KB-3-1. In a few lines:
as §1

The test system of experiment [5] is NIH3T3. In a few lines: as §1
% is set by controls: 0 for no effect and ±100 for the full control effect; potency is the fitted concentration of half-maximal effect.

In the case of `C=C(C)[C@@H]1CC[C@]2(C)CC[C@]3(C)[C@H](CC[C@@H]4[C@@]5(C)CC[C@@H](O)C(C)(C)[C@@H]5CC[C@]43C)[C@@H]12`, the max response in experiment [1] is -1.57%; in experiment [2], -21%; in experiment [3], 0.908%; in experiment [4] it was -4.19%; in experiment [5], 1.04%.

With `COc1ccc(/C=C/C(=O)O[C@@H]2[C@@H](O)[C@H](C)O[C@@H](O[C@H]3[C@@H]4C=CO[C@@H](O[C@H]5O[C@@H](CO)[C@H](O)[C@@H](O)[C@@H]5O)[C@@H]4[C@@]4(CO)O[C@@H]34)[C@@H]2OC(C)=O)cc1`, the max response is -2.4% in experiment [1]; 0.0012% in experiment [2]; 3.75% in experiment [3]; 9.04% in experiment [4]; 1.61% in experiment [5].

For `C[C@@H]1C(=O)OC[C@H]2C(C(=O)O)=C[C@@H]3CC(C)(C)C[C@]312`, the outcome in experiment [1] was inactive. Also, the max response is 4.25% in experiment [2], 3.35% in experiment [3], 5.81% in experiment [4] and 4.19% in experiment [5].

In the case of `COc1ccc(CNC(=O)c2cc(-c3cncc(C)c3)ncc2-c2nccs2)nc1OC`, the compound was called inactive in experiment [1] and in experiment [4]. The max response in experiment [2] is -57.9%; in experiment [3] it was -36.2%; in experiment [5], -26.3%.

Regarding `CC(C)C(C#N)O[C@@H]1O[C@H](CO[C@@H]2O[C@@H](C)[C@H](O)[C@@H](O)[C@H]2O)[C@@H](O)[C@H](O)[C@H]1O` (stereo not given in full), the max response is -4.82% in experiment [1]; 0.693% in experiment [2]; -12% in experiment [3]; -1.19% in experiment [4]; -15% in experiment [5].

For `C/C=C/c1cc(OC)c2c(c1)[C@@H](C)[C@@H](c1ccc(O)c(OC)c1)O2`, the max response in experiment [1] is -4.41%; in experiment [2], -109%; in experiment [3] it was -83.1%; in experiment [4] it was -24.2%; in experiment [5], -61.9%.

For the compound `C=C1CCC2C(C)(C)CCC[C@]2(C)[C@H]1C/C=C(\CO)C(=O)C(=O)O` (stereo not given in full), the max response in experiment [1] was -8.85%; in experiment [2], 1.79%; in experiment [3] it was 3.5%; in experiment [4], -9.53%; in experiment [5] it was -2.57%.

Regarding `C=C1CC[C@@H]2[C@](C)(CO[C@@H]3O[C@H](CO)[C@@H](O)[C@H](O)[C@H]3O)[C@H](O)CC[C@@]2(C)[C@@H]1C/C=C1/C(=O)OC[C@H]1O`, the max response is 4.42% in experiment [1], -4.02% in experiment [2], 3.39% in experiment [3] and 2.12% in experiment [5]. Besides, in experiment [4], the compound was called inactive.

As to `CC1(C)CCCC2(C)C(CO)C(CO)=CCC12` (stereo not given), the max response is -20.3% in experiment [1]; -4.79% in experiment [2]; 0.151% in experiment [3]; -2.42% in experiment [4]; -1.37% in experiment [5].

As for `COc1cc2ncnc(Nc3cccc(Cl)c3F)c2cc1OC(=O)N1CCN(C)C[C@H]1C`, the max response was -58.2% in experiment [1], -115% in experiment [2], -86.6% in experiment [3] and -86.1% in experiment [5]. The result in experiment [4] was inactive.

As to `CC1(C)CCCC2(C)C1CC=C1C(=O)OC(O)C12O` (stereo not given), the max response in experiment [1] was -7.54%; in experiment [2], -21.2%; in experiment [3], 3.25%; in experiment [4] it was 3.77%; in experiment [5], 0.868%.

On to `CC(C)C(C(=O)N(C)C(C)C(N)=O)N(C)C(=O)C1CCCN1C(=O)/C=C/C=C/C(O)C(C)O` (stereo not given), for which the compound was called inactive in experiment [1]. Also, the max response is 4.88% in experiment [2], -10.3% in experiment [3], 7.9% in experiment [4] and 2.29% in experiment [5].

With `Cc1c(F)cc(C(=O)NC2CC2)cc1-c1c(F)cn2c(C(C)(C)C)nnc2c1F`, the max response was -14.4% in experiment [1]; -22.1% in experiment [2]; -0.453% in experiment [3]; -2.87% in experiment [4]; -8.04% in experiment [5].

Regarding `O=S(=O)(c1ccc(S(=O)(=O)n2cnc3ccccc32)cc1)N1CCCCCC1`, the max response in experiment [1] is -2.18%; in experiment [2], -10.3%; in experiment [3] it was -9.6%; in experiment [4] it was 6.01%; in experiment [5] it was -4.79%.

On to `CC(C)O[C@@H]1O[C@H](CO)[C@@H](O)[C@H](O)[C@H]1O`, for which the max response is 1.32% in experiment [1]; 1.2% in experiment [2]; 4.48% in experiment [3]; 2% in experiment [4]; 4.22% in experiment [5].

As for `CC(=O)O[C@@H]1[C@@H](O)[C@H](C)O[C@@H](O[C@H]2[C@@H]3C=CO[C@@H](O[C@@H]4O[C@H](CO)[C@@H](O)[C@H](O)[C@H]4O)[C@@H]3[C@@]3(CO)O[C@@H]23)[C@@H]1OC(=O)/C=C/c1ccccc1`, the max response in experiment [1] was -1.26%; in experiment [2], 2%; in experiment [3], -6.78%; in experiment [4], -1.35%; in experiment [5] it was -1.99%.

As to `NCCCNc1ccc(Nc2nccc(Nc3cc(C4CC4)[nH]n3)n2)cc1`, the Potency in experiment [1] is 731 nM (active); in experiment [2], 1030 nM (active); in experiment [3] it was 4610 nM (active); in experiment [4], 820 nM (active); in experiment [5], 5800 nM (active).
